PubChem BioAssay (EPA / NIEHS)
Several values for one entry are separate records, joined by “and”; a condition that tells them apart may be missing. Equal entries are not always repeated. Inconclusive results are not listed. Activity calls are given as the source filed them. How the source made its calls, unless noted: active means hit-call score of the fitted dose curve at least 0.9, where 1 is the maximum; inactive means score below 0.9.

Columns and labels:
[1] = BSK_3C_VCAM1: BioMAP Diversity Plus: 3C Assay for Vascular cell adhesion molecule 1 (VCAM1) Biomarker Activity (AID 2282999); conditions: BioMAP 3C HUVEC, VCAM1 ELISA, cytokine-stimulated; actives raise or lower the signal
Outline: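 Activity fitted in both directions relative to DMSO, with ELISA measurement of the surface marker on primary HUVEC (3C) at 24 h post-treatment; parallel SRB staining (0.1% SRB, TCA-fixed, 560 nm) flagged overt cytotoxicity.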

[2] = read-out: Intercellular Adhesion Molecule 1 (ICAM1), ICAM1 (gene 3383); test: BSK_3C_ICAM1: BioMAP Diversity Plus: 3C Assay for Intercellular Adhesion Molecule 1 (ICAM1) Biomarker Activity (AID 2283003); conditions: primary human endothelial cells (HUVEC); actives raise or lower the signal
Outline: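 ELISA readout of ICAM1 in human umbilical vein endothelial cells in the 3C system, taken 24 h post-dose. Gain or loss of signal versus DMSO was fitted in both directions, with SRB total-protein staining run in parallel.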

[3] = BSK_3C_Proliferation: Cell Proliferation Assessment in the BioMAP Diversity Plus: 3C Assay (AID 2283006); conditions: primary human endothelial cells (HUVEC);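 on AC50: potency may reflect either rise or fall in cell number versus DMSO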
Outline: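 Proliferation as total protein: sulforhodamine B (0.1%) stain of TCA-fixed subconfluent human umbilical vein endothelial cells, absorbance 560 nm, 48 h after dosing. Activity fitted in both directions against DMSO baseline.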

[4] = read-out: E-selectin (Homo sapiens) (UniProt P16581); test: BSK_3C_Eselectin: BioMAP Diversity Plus: 3C Assay for Eselectin Biomarker Activity (AID 2283015); conditions: primary human endothelial cells (HUVEC); actives raise or lower the signal
Outline: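 Primary human umbilical vein endothelial cells (3C system), read 24 h after compound addition; E-selectin measured by ELISA. Bidirectional curve fitting against DMSO baseline; cytotoxicity by parallel SRB total-protein staining.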

[5] = read-out: Human Leukocyte Antigen - DR isotype (HLADR), HLA-DRA (gene 3122); test: BSK_3C_HLADR: BioMAP Diversity Plus: 3C Assay for Human Leukocyte Antigen - DR isotype (HLADR) Biomarker Activity (AID 2283019); conditions: primary human endothelial cells (HUVEC); actives raise or lower the signal
Outline: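 HUVEC monoculture, HLA-DR measured by ELISA 24 h after chemical dosing. Fitted bidirectionally against DMSO baseline; parallel SRB staining assessed cytotoxicity, with 3C proliferation read by SRB at 48 h.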

[6] = read-out: Matrix Metallopeptidase 1 (MMP1), MMP1 (gene 4312); test: BSK_BE3C_MMP1: BioMAP Diversity Plus: BE3C Assay for Matrix Metallopeptidase 1 (MMP1) Biomarker Activity (AID 2283024); conditions: primary human bronchial epithelial cells; actives raise or lower the signal
Outline: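 ELISA measurement of MMP-1 after 24 h compound exposure of primary human bronchial epithelial cells. Changes in either direction fitted relative to DMSO; parallel SRB staining checked overt cytotoxicity.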

[7] = read-out: Vascular endothelial growth factor receptor 2 (Homo sapiens) (UniProt P35968); test: BSK_4H_VEGFRII: BioMAP Diversity Plus: 4H Assay for Vascular endothelial growth factor receptor 2 (VEGFR2) Biomarker Activity (AID 2283031); conditions: primary human endothelial cells (HUVEC); actives raise or lower the signal;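 on AC50: cell-surface VEGFR2 protein level quantified by ELISA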
Outline: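 Primary human umbilical vein endothelial cells (4H system), 24 h exposure; cell-surface VEGFR2 measured by ELISA. Bidirectional fitting versus DMSO; cytotoxicity checked in parallel by SRB total-protein staining.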

[8] = read-out: Vascular cell adhesion molecule 1 (VCAM1), VCAM1 (gene 7412); test: BSK_4H_VCAM1: BioMAP Diversity Plus: 4H Assay for Vascular cell adhesion molecule 1 (VCAM1) Biomarker Activity (AID 2283033); conditions: primary human endothelial cells (HUVEC); actives raise or lower the signal
Outline: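 VCAM-1 ELISA read 24 h after chemical dosing of HUVEC in the BioMAP 4H system, with gain or loss of signal fitted relative to DMSO. Parallel SRB staining (560 nm) checked overt cytotoxicity.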

[9] = read-out: Interferon-gamma inducible Protein 10 (IP10), CXCL10 (gene 3627); test: BSK_BE3C_IP10: BioMAP Diversity Plus: BE3C Assay for Interferon-gamma inducible Protein 10 (IP10) Biomarker Activity (AID 2283034); conditions: primary human bronchial epithelial cells; actives raise or lower the signal
Outline: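 IP-10 quantified by ELISA in human primary bronchial epithelial cell cultures at 24 hours post-dosing. Gain or loss of signal fitted relative to DMSO; parallel SRB staining assessed overt cytotoxicity.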

[10] = read-out: Monokine induced gamma interferon (MIG), CXCL9 (gene 4283); test: BSK_BE3C_MIG: BioMAP Diversity Plus: BE3C Assay for Monokine induced gamma interferon (MIG) Biomarker Activity (AID 2283035); conditions: primary human bronchial epithelial cells; actives raise or lower the signal;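 further: MIG protein measured by ELISA in BE3C cultures after 24 h of dosing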
Outline: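 ELISA quantified MIG after 24 h exposure of primary bronchial epithelial cultures, analysed in both directions relative to DMSO. Cytotoxicity tracked in parallel cultures by sulforhodamine B staining.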

[11] = read-out: Plasminogen activator inhibitor-1 (PAI1), SERPINE1 (gene 5054); test: BSK_BE3C_PAI1: BioMAP Diversity Plus: BE3C Assay for Plasminogen activator inhibitor-1 (PAI1) Biomarker Activity (AID 2283037); conditions: primary human bronchial epithelial cells; actives raise or lower the signal
Outline: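 PAI-1 was measured by ELISA in human primary bronchial epithelial cultures 24 h after chemical dosing, with cytotoxicity checked by SRB total-protein staining in parallel cultures. Activity was fitted in both directions relative to DMSO.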

[12] = read-out: urokinase plasminogen activator (uPA), PLAU (gene 5328); test: BSK_BE3C_uPA: BioMAP Diversity Plus: BE3C Assay for urokinase plasminogen activator (uPA) Biomarker Activity (AID 2283038); conditions: primary human bronchial epithelial cells; actives raise or lower the signal;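 further: uPA protein level quantified by ELISA in cell cultures; uPA read one day after compound addition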
Outline: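 Primary human bronchial epithelial cells, uPA measured by ELISA 24 h after dosing. Bidirectional change relative to DMSO; cytotoxicity checked in parallel cultures by sulforhodamine B total-protein staining.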

[13] = read-out: Urokinase-type plasminogen activator receptor (uPAR), PLAUR (gene 5329); test: BSK_BE3C_uPAR: BioMAP Diversity Plus: BE3C Assay for Urokinase-type plasminogen activator receptor (uPAR) Biomarker Activity (AID 2283039); conditions: primary human bronchial epithelial cells; actives raise or lower the signal;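 further: cells exposed to compound for one day before measurement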
Outline: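 uPAR levels were measured by ELISA after 24 h compound treatment of primary human bronchial epithelial cells, fitted in both directions relative to DMSO. Parallel SRB staining served as the cytotoxicity read-out.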

[14] = read-out: Interleukin-6 (IL6), IL6 (gene 3569); test: BSK_CASM3C_IL6: BioMAP Diversity Plus: CASM3C Assay for Interleukin-6 (IL6) Biomarker Activity for (AID 2283040); conditions: primary human coronary artery smooth muscle cells; actives raise or lower the signal
[15] = read-out: Interleukin-8 (IL8), CXCL8 (gene 3576); test: BSK_CASM3C_IL8: BioMAP Diversity Plus: CASM3C Assay for Interleukin-8 (IL8) Biomarker Activity (AID 2283042); conditions: primary human coronary artery smooth muscle cells; actives raise or lower the signal;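 further: IL-8 protein level quantified by ELISA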
[16] = target: Peroxisome proliferator-activated receptor gamma (Homo sapiens) (UniProt P37231); test: OT_PPARg_PPARgSRC1_0480: Odyssey Thera (OT) 8-hour Protein-Complementation Assay for Peroxisome Proliferator-activated Receptor Gamma / SRC-1 Co-activator (AID 2283387; active means hit-call score of the fitted dose curve at least 0.9, where 1 is the maximum)
Peroxisome proliferator-activated receptor gamma (Homo sapiens), sequence (P37231 whole entry, looked up, the tested form may be a part): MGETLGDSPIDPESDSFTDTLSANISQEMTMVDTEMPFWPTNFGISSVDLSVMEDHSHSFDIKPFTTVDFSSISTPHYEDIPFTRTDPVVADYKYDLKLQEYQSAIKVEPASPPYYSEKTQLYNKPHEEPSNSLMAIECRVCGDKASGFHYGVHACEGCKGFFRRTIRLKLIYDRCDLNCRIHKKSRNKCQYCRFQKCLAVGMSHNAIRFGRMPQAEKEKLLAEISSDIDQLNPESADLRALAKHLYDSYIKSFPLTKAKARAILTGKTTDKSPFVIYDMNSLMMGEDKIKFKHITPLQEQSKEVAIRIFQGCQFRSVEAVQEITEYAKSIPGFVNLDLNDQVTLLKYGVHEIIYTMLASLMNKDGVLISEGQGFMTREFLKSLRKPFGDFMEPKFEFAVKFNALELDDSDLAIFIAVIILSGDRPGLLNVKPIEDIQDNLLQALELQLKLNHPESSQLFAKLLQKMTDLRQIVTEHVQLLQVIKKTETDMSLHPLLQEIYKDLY
Outline: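 Read-out: 488 nm N/C fluorescence ratio from complemented Venus YFP fragments, ≥350 cells per image, gain-of-signal fitted against DMSO baseline. Fusions of PPARg/SRC-1 with IFP1/IFP2 expressed transiently in HEK293T; compounds applied 8 h.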

[17] = target: Peroxisome proliferator-activated receptor gamma (Homo sapiens) (UniProt P37231); test: OT_PPARg_PPARgSRC1_1440: Odyssey Thera (OT) 24-hour Protein-Complementation Assay for Peroxisome Proliferator-activated Receptor Gamma/ SRC-1 Co-activator (AID 2283388; active means hit-call score of the fitted dose curve at least 0.9, where 1 is the maximum)
Outline: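 HEK293T transiently transfected with PPARg/SRC-1 split-Venus YFP fusions 48 h before dosing, then treated 24 h at 37C. Fixed cells imaged; nuclear/cytoplasmic 488 nm fluorescence ratio, gain of signal versus DMSO.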

[18] = target: Estrogen-related receptor gamma (Homo sapiens) (UniProt P62508); test: ATG_ERRg_TRANS: Attagene TRANS-FACTORIAL HepG2 Assay for human Estrogen-Related Receptor gamma (ERRg) (AID 2282977; active means hit-call score of the fitted dose curve at least 0.9, where 1 is the maximum;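 further: hits increase reporter signal over DMSO so potencies reflect activators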); conditions: HepG2 Attagene TRANS reporter, ERRg transactivation
Estrogen-related receptor gamma (Homo sapiens), sequence (P62508 whole entry, looked up, the tested form may be a part): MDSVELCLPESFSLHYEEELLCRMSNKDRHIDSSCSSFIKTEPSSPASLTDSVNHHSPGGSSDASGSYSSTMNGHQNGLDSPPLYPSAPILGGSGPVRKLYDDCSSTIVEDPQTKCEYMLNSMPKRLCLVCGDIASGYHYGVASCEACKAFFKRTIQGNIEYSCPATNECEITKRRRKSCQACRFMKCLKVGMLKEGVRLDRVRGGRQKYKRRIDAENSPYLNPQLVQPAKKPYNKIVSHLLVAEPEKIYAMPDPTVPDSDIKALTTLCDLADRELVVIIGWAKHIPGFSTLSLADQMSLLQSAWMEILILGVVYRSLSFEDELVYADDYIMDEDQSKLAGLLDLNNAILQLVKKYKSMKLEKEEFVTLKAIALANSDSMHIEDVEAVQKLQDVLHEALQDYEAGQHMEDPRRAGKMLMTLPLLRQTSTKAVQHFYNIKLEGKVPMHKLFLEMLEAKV
Outline: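 Exogenous NR-Gal4 chimera activity measured as reporter transcript induction after 24 h in transiently transfected HepG2 cells. RNA reverse-transcribed, PCR-amplified, 6-FAM-labelled and resolved by capillary electrophoresis; increase over DMSO baseline.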

[19] = target: Estrogen receptor (Homo sapiens) (UniProt P03372); test: ATG_ERa_TRANS: Attagene TRANS-FACTORIAL HepG2 Assay for human Estrogen Receptor alpha (ERa) (AID 2282970; active means hit-call score of the fitted dose curve at least 0.9, where 1 is the maximum); conditions: HepG2 Attagene TRANS ERa GAL4 reporter, mRNA
Estrogen receptor (Homo sapiens), sequence (P03372 whole entry, looked up, the tested form may be a part): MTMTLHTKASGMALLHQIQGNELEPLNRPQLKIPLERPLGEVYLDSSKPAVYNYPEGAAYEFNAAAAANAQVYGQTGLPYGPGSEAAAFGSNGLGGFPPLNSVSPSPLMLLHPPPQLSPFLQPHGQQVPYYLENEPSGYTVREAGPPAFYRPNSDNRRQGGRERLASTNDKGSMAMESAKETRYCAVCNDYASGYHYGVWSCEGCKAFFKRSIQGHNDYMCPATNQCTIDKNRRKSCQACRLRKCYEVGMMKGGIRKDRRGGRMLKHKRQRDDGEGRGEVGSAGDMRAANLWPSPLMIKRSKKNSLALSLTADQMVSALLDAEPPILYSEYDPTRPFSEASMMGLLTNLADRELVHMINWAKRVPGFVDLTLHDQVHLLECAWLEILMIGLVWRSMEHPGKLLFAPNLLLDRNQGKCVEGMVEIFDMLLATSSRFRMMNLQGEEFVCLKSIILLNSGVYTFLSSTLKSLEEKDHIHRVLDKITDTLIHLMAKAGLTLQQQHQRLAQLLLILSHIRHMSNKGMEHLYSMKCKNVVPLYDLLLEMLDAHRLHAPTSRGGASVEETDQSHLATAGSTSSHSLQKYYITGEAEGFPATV
Outline: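 Gal4-fusion ERa transactivation, measured as reporter transcript level in transiently transfected HepG2 cells. Exposure 24 h; RT-PCR plus capillary electrophoresis with fluorescence detection.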

[20] = target: human Fibroblast Growth Factor Receptor 1 (FGFR1), FGFR1 (gene 2260) (UniProt P11362); test: NVS_ENZ_hFGFR1: NovaScreen (NVS) Enzymatic Assay for human Fibroblast Growth Factor Receptor 1 (FGFR1) (AID 2283159; active means hit-call score of the fitted dose curve at least 0.9, where 1 is the maximum;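 on AC50: hits lower the signal so potencies describe inhibitors of the kinase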)
human Fibroblast Growth Factor Receptor 1 (FGFR1), FGFR1 (gene 2260), sequence (P11362 whole entry, looked up): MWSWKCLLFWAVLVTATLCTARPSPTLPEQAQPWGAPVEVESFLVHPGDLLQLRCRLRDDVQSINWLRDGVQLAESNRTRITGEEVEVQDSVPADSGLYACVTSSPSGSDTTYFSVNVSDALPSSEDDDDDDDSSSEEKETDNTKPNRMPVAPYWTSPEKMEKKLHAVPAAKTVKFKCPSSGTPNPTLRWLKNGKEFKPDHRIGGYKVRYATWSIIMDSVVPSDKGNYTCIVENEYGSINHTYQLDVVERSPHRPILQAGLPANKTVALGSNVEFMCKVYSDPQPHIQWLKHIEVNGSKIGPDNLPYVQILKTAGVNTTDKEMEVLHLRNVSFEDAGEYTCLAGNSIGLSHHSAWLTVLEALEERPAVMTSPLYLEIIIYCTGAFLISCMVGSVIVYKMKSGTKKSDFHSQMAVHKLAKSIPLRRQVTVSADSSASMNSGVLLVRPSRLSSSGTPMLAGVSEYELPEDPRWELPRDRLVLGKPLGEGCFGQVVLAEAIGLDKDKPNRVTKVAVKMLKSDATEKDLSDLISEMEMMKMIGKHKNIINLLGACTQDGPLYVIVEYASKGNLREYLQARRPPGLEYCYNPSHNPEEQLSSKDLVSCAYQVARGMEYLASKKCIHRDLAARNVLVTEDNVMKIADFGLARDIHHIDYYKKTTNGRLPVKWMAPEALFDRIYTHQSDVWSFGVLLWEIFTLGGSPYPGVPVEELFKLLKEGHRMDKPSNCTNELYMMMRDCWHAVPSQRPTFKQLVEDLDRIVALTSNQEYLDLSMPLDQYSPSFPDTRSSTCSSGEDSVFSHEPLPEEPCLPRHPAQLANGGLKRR
Outline: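 Cell-free recombinant kinase with fluorescent substrate, product separated by electrophoretic mobility shift; read 1 hour after dosing, loss of signal relative to DMSO. Initial screen in duplicate at 25 uM, actives followed in concentration series.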

Measured: AC50

E-selectin (Homo sapiens), sequence (P16581 whole entry, looked up): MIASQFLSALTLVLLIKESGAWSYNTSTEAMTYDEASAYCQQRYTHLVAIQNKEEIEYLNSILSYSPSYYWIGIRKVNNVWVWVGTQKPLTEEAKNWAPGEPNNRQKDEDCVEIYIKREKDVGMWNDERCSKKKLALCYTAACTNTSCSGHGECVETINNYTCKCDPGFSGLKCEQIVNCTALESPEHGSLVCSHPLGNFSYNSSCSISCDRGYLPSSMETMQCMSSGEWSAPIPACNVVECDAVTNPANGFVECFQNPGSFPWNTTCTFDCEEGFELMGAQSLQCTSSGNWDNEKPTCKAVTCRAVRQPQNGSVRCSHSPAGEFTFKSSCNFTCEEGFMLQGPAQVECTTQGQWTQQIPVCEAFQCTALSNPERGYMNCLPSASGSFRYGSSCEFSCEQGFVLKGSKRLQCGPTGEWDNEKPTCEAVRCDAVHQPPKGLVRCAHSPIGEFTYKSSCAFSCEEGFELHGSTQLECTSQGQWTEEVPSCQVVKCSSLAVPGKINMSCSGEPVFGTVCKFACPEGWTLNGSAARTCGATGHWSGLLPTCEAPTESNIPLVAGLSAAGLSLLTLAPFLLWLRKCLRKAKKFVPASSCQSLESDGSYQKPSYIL

CC1(C)[C@H](C(=O)O[C@H](C#N)c2cccc(Oc3ccccc3)c2)[C@@H]1C=C(Br)Br
not listed: [18] | [19] | [20]
inactive: all other assays above

Nc1ccccc1
inactive: [16] | [17]

O=C(NCNC(=O)NC1C(=O)NC(=O)N1CO)NC1C(=O)NC(=O)N1CO (stereo not given)
inactive: [18] | [16] | [17]

CC(=O)c1cc2c(cc1C)C(C)(C)C(C)CC2(C)C (stereo not given)
inactive: [16] | [17]

CCc1cc(C)cc(CC)c1-c1c(OC(=O)C(C)(C)C)n2n(c1=O)CCOCC2
active: [4] 5.7 µM | [5] 24.7 µM | [8] 9.41 µM | [11] 6.89 µM
not listed: [16] | [17] | [18] | [19] | [20]
inactive: all other assays above

C=COCCCl
inactive: [18]

C[C@]12CCC(=O)C(O)=C1CC[C@@H]1[C@@H]2CC[C@]2(C)C(=O)CC[C@@H]12
active: [19] 9.42 µM

O=C1C=CC(=O)C=C1
inactive: [7] | [10] | [12] | [13] | [14] | [15]
active: [1] 13.8 µM and 20 µM | [2] 20 µM and 28.6 µM | [3] 26.2 µM and 6.35 µM | [4] 13.4 µM and 8.64 µM | [5] 28.8 µM and 13.8 µM | [6] 5.14 µM and 4.77 µM | [8] 16.1 µM and 20 µM | [9] 16.3 µM and 30.9 µM | [11] 1.68 µM and 14.6 µM

Cc1ccc(C)c2ccccc12
inactive: [16] | [17]

O=C(O)c1cc[c]([Hg][Cl])cc1
inactive: [19]

CCCCCCC1CCOC1=O (stereo not given)
inactive: [18]

CC1(C)CC(=O)CC(C)(C)N1[O]
inactive: [18]

CN(N=O)c1ccccc1
inactive: [19]

COC(C)(C)CCC[C@H](C)C/C=C/C(C)=C/C(=O)OC(C)C
inactive: [18] | [10] | [11] | [12] | [13] | [14] | [15]
active: [1] 28.8 µM | [2] 30.4 µM | [3] 26 µM | [4] 28.7 µM | [5] 28.3 µM | [6] 20 µM | [7] 32 µM | [8] 31.6 µM | [9] 20 µM

CC(C)[C@@H](C(=O)O[C@@H](C#N)c1cccc(Oc2ccccc2)c1)c1ccc(Cl)cc1
inactive: [16] | [17]

O=[N+]([O-])c1ccc(Cl)cc1
not listed: [16] | [17] | [18] | [19]
inactive: all other assays above

O=S(=O)(O)OOS(=O)(=O)O
inactive: [16] | [17]

C[N+](C)(C)CC(=O)O
inactive: [19]

Cc1ccccc1CCl
inactive: [18]

C[N+](C)=CCl
inactive: [19]

O=C(O)COc1ccccc1
inactive: [19]

O=c1c2ccccc2c(=O)c2c1cc(Cl)c1[nH]c3c([nH]c12)c(Cl)cc1c(=O)c2ccccc2c(=O)c13
active: [6] 20 µM
not listed: [16] | [17] | [20]
inactive: all other assays above

CCN(CC)CCOc1ccc(C(=C(Cl)c2ccccc2)c2ccccc2)cc1
active: [20] 27.1 µM

CCCCCCCCCC(=O)O
inactive: [20]

Cc1nc(-c2ccc3c(c2)CCN(CCC2CCC(NC(=O)/C=C/c4ccc(F)cc4)CC2)CC3)no1 (stereo not given)
active: [20] 5.82 µM

CC(C)(c1ccc(O)cc1)c1ccc(O)cc1
inactive: [20]

CCCCCCCCCCCCCC[P+](CCCC)(CCCC)CCCC
active: [20] 5.1 µM

CCCCCCCCCCCCCCCCOS(=O)(=O)O
active: [20] 1.41 µM
